Values joined by “and” are separate entries in the source; they are usually repeats but may differ in a detail not shown here. Identical values can stand only once. The whole screen tested about 16,000 compounds, of which about 2,600 (16%) were called active. Inconclusive results (about 20%) are left out. The list is a sample of the results. Values without a mark were called inactive. Calls follow the shape of the dose curve; as a rule, active = well fitted curve in the direction sought with a large enough effect; inconclusive = small, poorly fitted or top-dose-only effect, or effect the other way; inactive = no such curve, though single readings can be large or run the other way.
Target: Cytochrome P450 2D6 (Homo sapiens) (UniProt P10635)
Assay: Cytochrome panel assay with activity outcomes
Conditions: recombinant CYP, pro-luciferin dealkylation, luminescence, p450-cyp2d6; series mostly up to 57.1 µM; activity, negative = inhibition: at the top concentration
% is scaled to controls: 0 for no effect and ±100 for the full control effect.

Cytochrome P450 2D6 (Homo sapiens), sequence (P10635 whole entry, looked up): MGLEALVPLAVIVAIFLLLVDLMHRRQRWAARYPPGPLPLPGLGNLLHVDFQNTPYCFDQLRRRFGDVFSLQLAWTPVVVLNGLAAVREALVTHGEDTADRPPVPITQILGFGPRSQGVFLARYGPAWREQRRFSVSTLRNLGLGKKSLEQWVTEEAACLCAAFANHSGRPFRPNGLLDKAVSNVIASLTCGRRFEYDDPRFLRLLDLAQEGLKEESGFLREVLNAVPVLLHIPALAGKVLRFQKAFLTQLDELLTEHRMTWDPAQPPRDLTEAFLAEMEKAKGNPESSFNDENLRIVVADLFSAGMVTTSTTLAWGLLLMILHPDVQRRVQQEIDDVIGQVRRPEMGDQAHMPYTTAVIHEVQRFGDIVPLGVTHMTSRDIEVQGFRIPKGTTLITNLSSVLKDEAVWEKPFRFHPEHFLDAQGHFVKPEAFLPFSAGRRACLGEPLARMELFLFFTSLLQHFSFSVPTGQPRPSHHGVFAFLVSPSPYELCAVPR

SMILES	activity, negative = inhibition	AC50
CC(C)CCN1C(=O)c2ccc(-c3nc4ccccc4c(=O)o3)cc2C1=O	16.9%	–
CS(=O)(=O)N1CCC[C@@]2(CCN(C(=O)Nc3cccc(C#N)c3)C2)C1	3.58%	–
N#CCCn1c(=O)c(CCc2ccccc2)nc2cnc(OCc3ccccc3)nc21	-3.72%	–
N#Cc1sc2nc(-c3cccs3)cc(-c3ccc(Cl)cc3)c2c1N	-1.86%	–
O=c1[nH]c2cc(Cl)ccc2c(O)c1-c1ccc(Oc2ccccc2)cc1	-10.3%	–
C[C@@H](C(=O)O)[C@@H]1C[C@@]1(C)[C@@H](NC(=O)OCc1ccccc1)c1ccccc1	-0.73%	–
CN1CCC[C@@H](CC2c3ccccc3Sc3ccccc32)C1	–	0.316 µM (active)
COC(=O)C1CSC(C(=O)OC)N1C(=O)Nc1ccccc1 (stereo not given)	27.1%	–
c1csc(CNc2ncncc2-c2ccoc2)c1	–	15.8 µM (active)
C=CCNC(=S)NNc1ncnc2sc3c(c12)CC(C)(C)OC3	-2.64%	–
Cn1cccc1C(=O)N1CCC2(CCCN(Cc3ccc(C#N)cc3)C2)CC1	-1.96%	–
CCCC(=O)Nc1c(C)n[nH]c1C	0.796%	–
Cc1ccc(NC(=O)CC2CS(=O)(=O)CC2CC(=O)Nc2ccc(C)c(C)c2)cc1C (stereo not given)	1.23%	–
CC(=O)N1CCC2(CC1)CN(c1ccccc1)C2	3.1%	–
Cc1cccc(NC(=O)CCS(=O)(=O)c2cccc3nsnc23)c1C	-24.2%	–
O=C(CN1CCCCC1)Nc1nnc(-c2ccc([N+](=O)[O-])cc2)s1	-8.29%	–
COc1ccccc1-c1nccc(NCc2cccc(C)c2)n1	–	1.58 µM (active)
COc1ccc(NC(=O)NCCCN2CCCCC2C)cc1 (stereo not given)	–	1.58 µM (active)
COc1ccc(NC(=O)CN2CCN(CC(=O)Nc3ccccc3Cl)CC2)cc1	-13.4%	–
O=C(NC1CCCCC1)c1ccc(COCC(F)(F)F)o1	-12.2%	–
Cc1nc(Oc2ccc(Cl)cc2)c2oc3ccccc3c2n1	-7.69%	–
S=C(CSc1ccccc1)Nc1cccc2ccccc12	-5.75% [at 11.4 µM]	–
CNC(=O)/C=C1\NC(C)(C)Cc2c1ccc1ccccc21	–	14.1 µM (active)
CN[C@H]1[C@@H](O[C@@H]2[C@H](O[C@@H]3[C@@H](O)[C@@H](O)[C@@H](N=C(N)N)[C@@H](O)[C@@H]3N=C(N)N)O[C@H](C)[C@@]2(O)C=O)O[C@@H](CO)[C@@H](O)[C@H]1O	1.07% [at 25.6 µM]	–

SMILES	activity, negative = inhibition	AC50
CC(C)(C)C(=O)Nc1cccc(-c2nc3ccccc3c(=O)o2)c1	-27.2%	–
O=C(COc1ccc(Cl)cc1)Nc1ccc(N2CCN(C(=O)c3ccco3)CC2)cc1	-1.91%	–
O=C(c1cccc(F)c1)N1CCC2(CC1)CCN(c1ccncc1)CC2	–	20 µM (active)
Cc1[nH]c2ccccc2c1CCNC(=O)c1ccc2c(c1[N+](=O)[O-])C(=O)c1ccccc1C2=O	–	1.12 µM (active)
CCOC(=O)N1CCN(C(=O)CCn2nc(-c3ccccc3)ccc2=O)CC1	-0.57%	–
Fc1ccc([C@H]2CCNC[C@H]2COc2ccc3c(c2)OCO3)cc1	-7.19%	–
Cc1c(N(C)C)c(=O)n(-c2ccccc2)n1C	1.13% [at 25.6 µM]	–
CCOC(=O)c1c(C)nc2sc3c(=O)n(-c4ccc(C(C)=O)cc4)nnc3c2c1-c1ccc(Cl)cc1	0.783%	–
COc1ccc(CCNc2nc(-c3cccnc3)cs2)cc1OC	–	7.08 µM (active)
CCCC1(C(=O)OC)C=C2C(=C(c3ccccc3)C(=O)C2C)CN1 (stereo not given)	-9.45%	–
C[C@H](Oc1ccccc1)C(=O)N[C@@H]1C(=O)N2[C@@H]1SC(C)(C)[C@@H]2C(=O)O	-1.89% [at 25.6 µM]	–
CCCNC(=O)OC[C@@H]1O[C@H](CCO/N=C\[C@@H](C)[C@H](OCc2ccccc2)C(C)C)C=C[C@@H]1Oc1ccc(OC)cc1	-8.99% [at 11.4 µM]	–
Cc1ccc(-n2[nH]c(C)c(C=Nc3ccc4[nH]c(=O)[nH]c4c3)c2=O)cc1C	-6.33%	–
CN(C)S(=O)(=O)c1ccc(C(=O)Nc2ccc(CN3CCCC3)cc2)cc1	–	2.51 µM (active)
CC(C)(C)CNCCO	17.6% [at 11.4 µM]	–
Clc1ccc(-c2nnc(-c3ccccc3)c(N3CCSCC3)n2)cc1	-13%	–
O=c1n(CCCN2CCN(c3cccc(Cl)c3)CC2)nc2ccccn12	-11%	–
Cc1nc(SCC(=O)Nc2ccc3c(c2)OCCO3)c2oc3ccccc3c2n1	-8.87%	–
COC(=O)N1CCC[C@@]2(CCN(C(=O)Nc3ccc(OC)cc3)C2)C1	-5.4%	–
COc1ccc(C(O)P(=O)(OC(C)C)OC(C)C)cc1OC (stereo not given)	-13.6%	–
CCC/C=C(\CCC)C(NC(=O)OCC(C)C)c1ccc(C(=O)OC)cc1 (stereo not given)	-9.01%	–
C[C@H]1C[C@@H]2[C@H]3CCC4=CC(=O)C=C[C@@]4(C)[C@@]3(Cl)[C@@H](O)C[C@]2(C)[C@]1(OC(=O)c1ccco1)C(=O)CCl	–	3.98 µM (active)
Clc1ccccc1-c1cc(NCCN2CCOCC2)ncn1	-17%	–
COc1ccc(C(C(=O)NC2CCCCC2)N(C(=O)CCCC(=O)Nc2ccccn2)c2ccc3c(c2)OCCO3)cc1 (stereo not given)	-29.2%	–

SMILES	activity, negative = inhibition	AC50
Cc1ccc(N=Nc2ccc(N)cc2C)c(S(N)(=O)=O)c1	3.5% [at 11.4 µM]	–
CCOC(=O)c1ccc(Nc2nc(C(=O)OCC)nc3ccccc23)cc1	–	3.98 µM (active)
COCC(=O)N1CCC2(CC1)CCN(C(c1ccccc1)c1ccccc1)CC2	–	12.6 µM (active)
Cc1nonc1NC(=O)OCCN1CCOC1=O	-3.81%	–
COc1ccc(-c2nc3cnc(OC)nc3n(Cc3cccc(OC)c3)c2=O)cc1	1.59%	–
CC1(C)CC2(CC(c3cccs3)c3cc(Cl)c(O)cc3O2)NC(=S)N1 (stereo not given)	-28.9%	–
O=C1CCCc2ccccc2N1Cc1ccccc1Cl	-16.5%	–
CCOc1ccc(-n2c(N)c(C(=O)NCc3cccnc3)sc2=S)cc1	-9.16%	–
COc1ccc2c(c1)C(=O)N(c1ccccc1)C(=O)C2	6.59%	–
CC(C)OP(=O)(OC(C)C)C(NC(=O)c1ccc(Br)cc1)c1ccccc1 (stereo not given)	3.63%	–
CN1/C(=C\C=[N+](C)c2ccccc2)C(C)(C)c2ccccc21	–	0.316 µM (active)
CC1CN(C(=S)NC(=O)c2ccc([N+](=O)[O-])cc2)CC(C)O1 (stereo not given)	-6%	–
O=C(c1cc(C(F)(F)F)cc(C(F)(F)F)c1)N1CCC2(CCCN(Cc3ccncc3)C2)CC1	-9.54%	–
CCOC(=O)/C(=C/Nc1ccccc1)[N+](=O)[O-]	-8.55%	–
CC(C)(C)Nc1nc(N2CCCC2)nc(N2CCCC2)n1	–	3.55 µM (active)
COc1cc(C(=O)NC(=S)Nc2cccc(-c3cc4ccccc4oc3=O)c2)cc(OC)c1OC	20.4%	–
CC(C)(C)c1ccc(-c2nnc(SCc3ccc(Cl)cc3)n2-c2cccc(C(F)(F)F)c2)cc1	7.38% [at 11.4 µM]	–
O=C(c1ccc(CN2CCc3ccccc3C2)cc1)N1CCc2ccccc2C1	–	2 µM (active)
c1ccc(Nc2nc(-c3cccnc3)nc3ccccc23)cc1	-11.1%	–
CNc1cc(CS(=O)c2ccccc2)nc(-c2ccccc2)n1 (stereo not given)	-6.79%	–
CCCC[C@@H]1C[C@H]1C(NC(=O)c1ccccc1)c1ccccc1 (stereo not given in full)	-3.89%	–
COc1ccc(Oc2nc3ccccc3nc2C(F)(F)F)cc1	-2.66%	–
CC(C)C(=O)NCCn1ccc2ccccc21	-12.4%	–
CC(=O)Nc1ccc(S(=O)(=O)NCCc2ccc(F)cc2)cc1	–	15.8 µM (active)

SMILES	activity, negative = inhibition	AC50
COc1ccccc1CNc1cc(-c2ccccc2Cl)ncn1	–	12.6 µM (active)
CCc1nc(SCC(=O)c2ccc(Cl)s2)c2oc3ccccc3c2n1	17.7%	–
Cc1ccc(OCCOCCn2ccnc2)c(Br)c1	–	1 µM (active)
COc1ccc(NC(=O)N2CC[C@@]3(CCCN(C(C)=O)C3)C2)cc1	0.963%	–
CCC/C=C(\CCC)C(NC(=O)c1cccs1)c1ccc(C(F)(F)F)cc1 (stereo not given)	4.02%	–
COc1ccc(C(=O)N2CCCCC2)cc1S(=O)(=O)Nc1ccccc1	-10.2%	–
COc1ccc(CCNC(=O)COc2ccc(S(=O)(=O)NC3CCCCC3)cc2Cl)cc1	–	15.8 µM (active)
CSc1nsc(SCc2ccc(Cl)cc2)n1	1.58%	–
COc1cccc(CNc2ccc(F)c(Cl)c2)c1O	-15.3%	–
CC(C)CCNC(=O)C12CN(Cc3ccccc3)CC1C(c1cccc([N+](=O)[O-])c1)=NO2 (stereo not given)	-23.9%	–
O=C(Cn1ccc([N+](=O)[O-])n1)NCc1cccs1	-25.4%	–
Cc1cc(Cl)ccc1OCC(=O)N/N=C1\CCCc2ccccc21	19.9%	–
O=C(Nc1cccc(F)c1)N1CCC2(CC1)CCN(C(=O)c1cnccn1)CC2	-1.26%	–
C[C@@H](c1ccccc1)N1C(=O)[C@H]2[C@@H]3[C@H](O)[C@H](O)CC(=O)[C@H]3CC[C@H]2C1=O	12.3% [at 11.4 µM] and 1.84% [at 11.4 µM]	–
O=C(CSCc1ccccc1Cl)NN1C(=O)c2ccccc2C1=O	-17.7%	–
NC(=O)C1=CN([C@@H]2O[C@@H](COP(=O)(O)OP(=O)(O)OC[C@@H]3O[C@H](n4cnc5c(N)ncnc54)[C@@H](OP(=O)(O)O)[C@@H]3O)[C@H](O)[C@@H]2O)C=CC1	5.16%	–
COc1ncc2ncc(=O)n(Cc3cccs3)c2n1	-10.7%	–
O=C1[C@H]2[C@H]3[C@H](O)[C@H](O)C/C(=N/OCc4ccccc4)[C@H]3CC[C@@H]2C(=O)N1C[C@@H]1CCCO1	4.75% [at 11.4 µM]	–
CCOC(=O)c1ccc(NC(=O)CC2NCCNC2=O)cc1 (stereo not given)	20.7%	–
Nc1nc2c(C(=O)NCc3cccs3)nnn2c2cccc(Cl)c12	6.61% [at 11.4 µM]	–
Cc1cccc2c(SCC(=O)NCC3CCCO3)nc(-c3ccc(F)cc3)nc12 (stereo not given)	-24.8%	–
CN1CCC(=NNC(=O)CSCc2ccccc2)CC1	-21.6%	–
O=C(Cc1ccccc1)NCCSCc1ccc(Cl)cc1	–	3.16 µM (active)
